Among the data in PubChem BioAssay (NCI) are growth inhibition values, retold here.

Test [1] is described as follows: NCI Yeast Anticancer Drug Screen. Data for the rad50 strain (AID 155).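 Further: 0% = growth of vehicle-only cultures of the same strain.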 The settings on record: S. cerevisiae rad50 strain growth inhibition, hits give high values. An outline of the steps: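 Yeast carrying a defined DNA repair defect were exposed to test compounds, and growth was compared with vehicle-treated controls to give percent inhibition.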
A short description of test [2]: NCI Yeast Anticancer Drug Screen. Data for the mec2-1 strain (AID 157). The settings on record: S. cerevisiae mec2-1 strain, hits give high values. The gist of the method:
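Vehicle-treated cultures served as reference for growth inhibition of compound-exposed mec2-1 yeast.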

The nature of test [3]: NCI Yeast Anticancer Drug Screen. Data for the sgs1 mgt1 strain (AID 161).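 Further: 0% = growth of cultures given vehicle only.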 As to conditions: S. cerevisiae sgs1 mgt1 strain, hits give high values. An outline of the steps:
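Read-out: growth inhibition vs vehicle controls. Cells: mutant yeast strain deficient in DNA damage repair.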

Test [4] is described as follows: NCI Yeast Anticancer Drug Screen. Data for the cln2 rad14 strain (AID 165).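 Further: 0% = growth equal to vehicle treated cultures.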 The settings on record: S. cerevisiae cln2 rad14 strain, hits give high values. The gist of the method: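 Each compound was tested on cln2 rad14 yeast. Inhibition of growth was calculated against vehicle-exposed controls.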
Test [5] in a line: NCI Yeast Anticancer Drug Screen. Data for the bub3 strain (AID 167). As to conditions: S. cerevisiae bub3 mutant strain, hits give high values. The gist of the method:
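Compounds were applied to a genetically altered yeast strain carrying a cell-cycle control defect. Growth inhibition was scored against vehicle-treated controls.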

The nature of test [6]: NCI Yeast Anticancer Drug Screen. Data for the mlh1 rad18 strain (AID 175). The settings on record: S. cerevisiae mlh1 rad18 strain growth inhibition, hits give high values. An outline of the steps: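 Vehicle-treated cultures served as the reference for growth inhibition in a yeast strain carrying DNA damage repair alterations exposed to each compound.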
[7] abbreviates: at 5.0 µM (retest, dose inferred, filed as 0.5).
The mark [8] stands for this setting: at 50.0 µM (retest, dose inferred, filed as 5.0).

Molecules are shown by their SMILES. This is part of a sample that, as a whole, favours compounds with a hit. Of some 79,000 tested, about 15% had one in any assay. Unmarked numbers belong to inactive results. The source made the active and inactive calls. No stated cut-off is given here; in the data, active means growth inhibition above about 70%; inactive means the rest.

Regarding `CCOc1ccc(N=Nc2ccccc2)cc1`, the growth inhibition was -11% in test [1] (setting [7]); -58% in test [1] (setting [8]); 1.8% in test [1] (at 50.0 µM); -25% in test [2] (setting [7]); -35% in test [2] (setting [8]); 37.1% in test [2] (at 50.0 µM). In addition, the growth inhibition in test [3] (setting [7]) was -8%; in test [3] (setting [8]), -39%; in test [3] (at 50.0 µM), -19.8%; in test [4] (setting [7]) it was 0%; in test [4] (setting [8]), -27%; in test [4] (at 50.0 µM), 38%. In addition, the growth inhibition in test [5] (setting [7]) is -13%; in test [5] (setting [8]), -39%; in test [5] (at 50.0 µM), -12.6%; in test [6] (setting [7]), -9%; in test [6] (setting [8]), -49%; in test [6] (at 50.0 µM) it was -11.9%.
Turning to `C=CC(=O)N1C/C(=C\c2ccccc2)C(=O)/C(=C/c2ccccc2)C1`, the growth inhibition in test [1] (setting [7]) was 44%; in test [1] (setting [8]), 75% (active); in test [1] (at 50.0 µM), 73.8% (active); in test [2] (setting [7]), 37%; in test [2] (setting [8]), 80% (active); in test [2] (at 50.0 µM) it was 80.2% (active). In addition, the growth inhibition is 49% in test [3] (setting [7]); 90% (active) in test [3] (setting [8]); 71.7% (active) in test [3] (at 50.0 µM); 39% in test [4] (setting [7]); 58% in test [4] (setting [8]); 48.2% in test [4] (at 50.0 µM). The growth inhibition was 40% in test [5] (setting [7]); 87% (active) in test [5] (setting [8]); 78.5% (active) in test [5] (at 50.0 µM); 50% in test [6] (setting [7]); 94% (active) in test [6] (setting [8]); 84.7% (active) in test [6] (at 50.0 µM).
As to `CCC(CC)C(c1ccc(O)cc1)c1ccc(O)cc1`, the growth inhibition was 92% (active) in test [1] (setting [7]); 99% (active) in test [1] (setting [8]); 99.5% (active) in test [1] (at 50.0 µM); 83% (active) in test [2] (setting [7]); 100% (active) in test [2] (setting [8]); 99.5% (active) in test [2] (at 50.0 µM). In addition, the growth inhibition in test [3] (setting [7]) was 88% (active); in test [3] (setting [8]) it was 77% (active); in test [3] (at 50.0 µM) it was 99.6% (active); in test [4] (setting [7]) it was 97% (active); in test [4] (setting [8]), 100% (active); in test [4] (at 50.0 µM), 99.2% (active). The growth inhibition in test [5] (setting [7]) is 75% (active); in test [5] (setting [8]) it was 98% (active); in test [5] (at 50.0 µM) it was 99.7% (active); in test [6] (setting [7]), 95% (active); in test [6] (setting [8]), 100% (active); in test [6] (at 50.0 µM), 99.5% (active).
As to `CCC(C(=O)CCN(C)C)(c1ccccc1)c1ccccc1`, the growth inhibition is 67% in test [1] (setting [7]); 99% (active) in test [1] (setting [8]); 99.5% (active) in test [1] (at 50.0 µM); 49% in test [2] (setting [7]); 99% (active) in test [2] (setting [8]); 99.6% (active) in test [2] (at 50.0 µM). The growth inhibition in test [3] (setting [7]) was 80% (active); in test [3] (setting [8]), 99% (active); in test [3] (at 50.0 µM), 99.3% (active); in test [4] (setting [7]), 19%; in test [4] (setting [8]), 99% (active); in test [4] (at 50.0 µM) it was 99.3% (active). Further, the growth inhibition is 59% in test [5] (setting [7]); 99% (active) in test [5] (setting [8]); 99.8% (active) in test [5] (at 50.0 µM); 80% (active) in test [6] (setting [7]); 99% (active) in test [6] (setting [8]); 99.5% (active) in test [6] (at 50.0 µM).
As for `CC(=O)Nc1cccc(Oc2ccc(Br)cc2[N+](=O)[O-])c1`, the growth inhibition in test [1] (setting [7]) is -3%; in test [1] (setting [8]), 66%; in test [1] (at 50.0 µM), 58.5%; in test [2] (setting [7]), 1%; in test [2] (setting [8]), 78% (active); in test [2] (at 50.0 µM) it was 10%. For the same compound, the growth inhibition in test [3] (setting [7]) was 9%; in test [3] (setting [8]) it was 94% (active); in test [3] (at 50.0 µM), 83.1% (active); in test [4] (setting [7]), 0%; in test [4] (setting [8]), 47%; in test [4] (at 50.0 µM), 24.7%. Moreover, the growth inhibition was -1% in test [5] (setting [7]); 63% in test [5] (setting [8]); 42.6% in test [5] (at 50.0 µM); 20% in test [6] (setting [7]); 89% (active) in test [6] (setting [8]); 70.5% (active) in test [6] (at 50.0 µM).
`CC1(c2ccc(Cl)cc2)OC(=O)C(=Cc2ccc([N+](=O)[O-])s2)C(=O)O1` (stereo not given): the growth inhibition in test [1] (setting [7]) was 26%; in test [1] (setting [8]) it was 99% (active); in test [1] (at 50.0 µM), 51.5%; in test [2] (setting [7]), 15%; in test [2] (setting [8]), 99% (active); in test [2] (at 50.0 µM), 40.4%. Also, the growth inhibition was 49% in test [3] (setting [7]); 99% (active) in test [3] (setting [8]); 88.9% (active) in test [3] (at 50.0 µM); 44% in test [4] (setting [7]); 99% (active) in test [4] (setting [8]); 52.4% in test [4] (at 50.0 µM). Also, the growth inhibition in test [5] (setting [7]) is 45%; in test [5] (setting [8]), 99% (active); in test [5] (at 50.0 µM) it was 84.7% (active); in test [6] (setting [7]), 18%; in test [6] (setting [8]) it was 82% (active); in test [6] (at 50.0 µM), 92.9% (active).
Consider `CCCCCCCCCCCCCCC(O)C[N+](C)(CCO)CCO` (stereo not given), for which the growth inhibition is 29% in test [1] (setting [7]); 98% (active) in test [1] (setting [8]); 86.6% (active) in test [1] (at 50.0 µM); 22% in test [2] (setting [7]); 99% (active) in test [2] (setting [8]); 87.7% (active) in test [2] (at 50.0 µM). Besides, the growth inhibition in test [3] (setting [7]) was 32%; in test [3] (setting [8]), 99% (active); in test [3] (at 50.0 µM) it was 88.8% (active); in test [4] (setting [7]), 10%; in test [4] (setting [8]), 98% (active); in test [4] (at 50.0 µM) it was 88.3% (active). In addition, the growth inhibition in test [5] (setting [7]) was 28%; in test [5] (setting [8]) it was 99% (active); in test [5] (at 50.0 µM), 86% (active); in test [6] (setting [7]), 32%; in test [6] (setting [8]) it was 98% (active); in test [6] (at 50.0 µM), 88.9% (active).
On to `CCN(CC)CCCNc1cc(C)nc2c1ccc1c2ccc2c(NCCCN(CC)CC)cc(C)nc21`, for which the growth inhibition in test [1] (setting [7]) was -4%; in test [1] (setting [8]), 92% (active); in test [1] (at 50.0 µM), 61.9%; in test [2] (setting [7]) it was -2%; in test [2] (setting [8]), 75% (active); in test [2] (at 50.0 µM), 97.8% (active). Moreover, the growth inhibition in test [3] (setting [7]) was -1%; in test [3] (setting [8]) it was 78% (active); in test [3] (at 50.0 µM), 65.8%; in test [4] (setting [7]), -7%; in test [4] (setting [8]), 82% (active); in test [4] (at 50.0 µM), 73.7% (active). In addition, the growth inhibition in test [5] (setting [7]) was -4%; in test [5] (setting [8]) it was 97% (active); in test [5] (at 50.0 µM), 96.7% (active); in test [6] (setting [7]), -4%; in test [6] (setting [8]), 81% (active); in test [6] (at 50.0 µM), 94.2% (active).
As to `CCCCCN(CCCCC)C(=S)Nc1ccccc1`, the growth inhibition in test [1] (setting [7]) was -36%; in test [1] (setting [8]), 67%; in test [1] (at 50.0 µM), 84.9% (active); in test [2] (setting [7]), -5%; in test [2] (setting [8]) it was 85% (active); in test [2] (at 50.0 µM), 80.5% (active). In addition, the growth inhibition was -19% in test [3] (setting [7]); 83% (active) in test [3] (setting [8]); 77% (active) in test [3] (at 50.0 µM); -22% in test [4] (setting [7]); 74% (active) in test [4] (setting [8]); 80.9% (active) in test [4] (at 50.0 µM). The growth inhibition in test [5] (setting [7]) is 1%; in test [5] (setting [8]), 94% (active); in test [5] (at 50.0 µM) it was 87.8% (active); in test [6] (setting [7]) it was -4%; in test [6] (setting [8]) it was 90% (active); in test [6] (at 50.0 µM) it was 89.4% (active).
For the compound `COc1cc(C(c2ccccc2)c2ccccc2)c2ccccc2c1O`, the growth inhibition is 15% in test [1] (setting [7]); 51% in test [1] (setting [8]); 33.3% in test [1] (at 50.0 µM); 15% in test [2] (setting [7]); 41% in test [2] (setting [8]); 16.6% in test [2] (at 50.0 µM). Further, the growth inhibition was -17% in test [3] (setting [7]); 25% in test [3] (setting [8]); 61.4% in test [3] (at 50.0 µM); 13% in test [4] (setting [7]); 73% (active) in test [4] (setting [8]); 44.9% in test [4] (at 50.0 µM). Moreover, the growth inhibition in test [5] (setting [7]) is 8%; in test [5] (setting [8]) it was 70% (active); in test [5] (at 50.0 µM), 40.2%; in test [6] (setting [7]), 24%; in test [6] (setting [8]) it was 75% (active); in test [6] (at 50.0 µM), 74% (active).
